Experiments:
Test in all cases: DAPPL (digital affinity profiling via proximity ligation, sequencing); 10 mM Tris-HCl pH 7.5, 50 mM NaCl, 1 mM DTT, 4% glycerol, room temperature, 30 min; GST-TFs on glutathione beads, 16-mer random dsDNA library, 0.1% formaldehyde crosslink after washing; high values mean tight binding
FLI1 = biological target: T1, FLI1 (Homo sapiens, UniProt Q01543 1-452); details: protein: recombinant; tags: N-terminal GST; dsDNA, one strand shown
T1 sequence: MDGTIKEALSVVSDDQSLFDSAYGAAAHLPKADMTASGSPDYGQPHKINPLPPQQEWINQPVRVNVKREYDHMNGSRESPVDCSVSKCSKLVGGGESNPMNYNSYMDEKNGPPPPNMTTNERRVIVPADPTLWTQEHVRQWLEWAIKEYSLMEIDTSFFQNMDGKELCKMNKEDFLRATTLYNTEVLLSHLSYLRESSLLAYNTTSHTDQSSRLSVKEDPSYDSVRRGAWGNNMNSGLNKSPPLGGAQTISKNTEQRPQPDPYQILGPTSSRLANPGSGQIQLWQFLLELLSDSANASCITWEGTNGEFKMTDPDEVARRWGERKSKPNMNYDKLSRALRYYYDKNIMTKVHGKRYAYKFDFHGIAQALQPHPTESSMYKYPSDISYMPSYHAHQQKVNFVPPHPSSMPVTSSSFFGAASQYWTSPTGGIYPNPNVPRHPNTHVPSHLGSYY
In short: (§1)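 Pools of DNA-barcoded human transcription factors, expressed in yeast as GST fusions on glutathione beads and combined with a tag-only sample, were incubated with 200 nmole of a 16-mer random double-stranded DNA library. Incubation took 30 min at room temperature in Tris/NaCl/DTT/glycerol buffer and was followed by washing, 0.1% formaldehyde crosslinking, proximity ligation (BsaI/T4 ligase, 1 h, 37 °C), PCR amplification and sequencing on an Illumina NextSeq500. Binding signal is the ratio of a hexamer's read frequency for a factor to its frequency for the tag-only sample.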

ELK1 = biological target: T2, ELK1 (Homo sapiens, UniProt P19419 1-428); details: protein: recombinant; tags: N-terminal GST; dsDNA, one strand shown
T2 sequence: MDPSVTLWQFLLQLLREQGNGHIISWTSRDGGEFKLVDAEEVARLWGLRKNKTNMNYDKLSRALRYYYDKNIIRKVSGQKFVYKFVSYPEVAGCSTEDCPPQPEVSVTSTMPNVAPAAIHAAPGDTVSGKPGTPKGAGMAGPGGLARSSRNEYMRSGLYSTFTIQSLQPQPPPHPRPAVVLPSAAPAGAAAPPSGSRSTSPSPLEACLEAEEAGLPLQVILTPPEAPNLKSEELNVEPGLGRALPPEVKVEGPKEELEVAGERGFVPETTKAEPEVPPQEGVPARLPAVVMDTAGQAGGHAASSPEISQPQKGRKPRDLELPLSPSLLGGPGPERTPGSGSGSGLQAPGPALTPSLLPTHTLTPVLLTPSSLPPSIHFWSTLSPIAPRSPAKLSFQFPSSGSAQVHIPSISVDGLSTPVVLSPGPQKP
In short: as §1

GABPA = biological target: T3, GABPA (Homo sapiens, UniProt Q06546 1-454); details: protein: recombinant; tags: N-terminal GST; dsDNA, one strand shown
T3 sequence: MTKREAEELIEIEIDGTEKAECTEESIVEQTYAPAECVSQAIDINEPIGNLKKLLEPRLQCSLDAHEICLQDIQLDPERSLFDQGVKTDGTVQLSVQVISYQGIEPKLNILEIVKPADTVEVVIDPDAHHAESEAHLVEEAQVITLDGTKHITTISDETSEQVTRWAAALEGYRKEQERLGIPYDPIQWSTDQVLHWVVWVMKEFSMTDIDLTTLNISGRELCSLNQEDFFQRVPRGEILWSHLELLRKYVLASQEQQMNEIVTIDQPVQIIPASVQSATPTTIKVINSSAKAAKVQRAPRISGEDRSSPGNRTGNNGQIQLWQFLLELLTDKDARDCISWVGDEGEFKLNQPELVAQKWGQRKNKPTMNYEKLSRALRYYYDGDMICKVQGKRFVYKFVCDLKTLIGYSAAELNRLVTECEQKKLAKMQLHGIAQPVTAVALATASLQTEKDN
In short: as §1

ERG = biological target: T4, ERG (Homo sapiens, UniProt P11308 1-479); details: protein: recombinant; tags: N-terminal GST; dsDNA, one strand shown
T4 sequence: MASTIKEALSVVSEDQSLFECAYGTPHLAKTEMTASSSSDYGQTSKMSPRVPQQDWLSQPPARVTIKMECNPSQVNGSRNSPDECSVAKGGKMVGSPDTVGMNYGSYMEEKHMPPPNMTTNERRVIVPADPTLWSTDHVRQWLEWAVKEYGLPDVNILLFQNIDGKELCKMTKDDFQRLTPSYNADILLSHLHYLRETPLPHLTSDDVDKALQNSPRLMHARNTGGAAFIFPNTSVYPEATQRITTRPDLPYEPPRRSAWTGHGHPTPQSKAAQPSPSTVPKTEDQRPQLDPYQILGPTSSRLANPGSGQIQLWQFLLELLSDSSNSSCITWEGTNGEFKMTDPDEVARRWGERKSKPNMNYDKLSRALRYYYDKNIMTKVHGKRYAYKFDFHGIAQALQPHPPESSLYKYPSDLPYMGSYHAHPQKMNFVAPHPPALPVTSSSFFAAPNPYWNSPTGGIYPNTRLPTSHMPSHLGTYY
In short: as §1

ELF1 = ELF1 (Homo sapiens, UniProt P32519 1-619); details: protein: recombinant; tags: N-terminal GST; dsDNA, one strand shown
In short: as §1

EHF = biological target: T5, EHF (Homo sapiens, UniProt Q9NZC4 1-300); details: protein: recombinant; tags: N-terminal GST; dsDNA, one strand shown
T5 sequence: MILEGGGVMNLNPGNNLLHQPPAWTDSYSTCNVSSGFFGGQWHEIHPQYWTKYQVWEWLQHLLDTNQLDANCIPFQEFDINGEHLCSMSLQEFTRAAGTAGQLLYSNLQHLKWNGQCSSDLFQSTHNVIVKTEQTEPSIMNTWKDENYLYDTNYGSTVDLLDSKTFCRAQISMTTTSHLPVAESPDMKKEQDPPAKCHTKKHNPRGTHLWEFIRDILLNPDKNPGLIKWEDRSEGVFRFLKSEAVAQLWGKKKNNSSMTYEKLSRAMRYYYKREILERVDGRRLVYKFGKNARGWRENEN
In short: as §1

SPI1 = SPI1 (Homo sapiens, UniProt P17947 1-270); details: protein: recombinant; tags: N-terminal GST; dsDNA, one strand shown
In short: as §1

SPIB = SPIB (Homo sapiens, UniProt Q01892 1-262); details: protein: recombinant; tags: N-terminal GST; dsDNA, one strand shown
In short: as §1

ELK3 = biological target: T6, ELK3 (Homo sapiens, UniProt P41970 1-407); details: protein: recombinant; tags: N-terminal GST; dsDNA, one strand shown
T6 sequence: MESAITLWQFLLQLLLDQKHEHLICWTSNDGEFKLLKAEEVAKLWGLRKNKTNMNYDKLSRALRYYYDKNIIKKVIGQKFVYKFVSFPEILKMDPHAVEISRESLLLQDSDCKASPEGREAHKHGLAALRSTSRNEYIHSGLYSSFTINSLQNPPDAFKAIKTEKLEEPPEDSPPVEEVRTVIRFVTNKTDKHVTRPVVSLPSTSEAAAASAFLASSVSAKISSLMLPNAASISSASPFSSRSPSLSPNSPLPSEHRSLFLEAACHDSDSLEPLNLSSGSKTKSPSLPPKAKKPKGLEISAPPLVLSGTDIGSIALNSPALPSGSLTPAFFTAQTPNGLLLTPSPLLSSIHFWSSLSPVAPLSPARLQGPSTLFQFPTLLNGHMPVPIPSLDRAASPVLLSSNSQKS
In short: as §1

FEV = biological target: T7, FEV (Homo sapiens, UniProt Q99581 1-238); details: protein: recombinant; tags: N-terminal GST; dsDNA, one strand shown
T7 sequence: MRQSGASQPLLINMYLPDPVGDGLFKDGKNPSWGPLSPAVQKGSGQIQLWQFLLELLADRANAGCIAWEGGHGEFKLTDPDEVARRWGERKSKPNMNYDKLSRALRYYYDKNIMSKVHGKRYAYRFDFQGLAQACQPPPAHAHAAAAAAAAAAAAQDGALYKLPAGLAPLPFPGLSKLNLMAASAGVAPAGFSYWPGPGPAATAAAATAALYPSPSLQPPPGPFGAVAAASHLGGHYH
In short: as §1

ETV5 = ETV5 (Homo sapiens, UniProt P41161 1-510); details: protein: recombinant; tags: N-terminal GST; dsDNA, one strand shown
In short: as §1

HSF1 = HSF1 (Homo sapiens, UniProt Q00613 1-529); details: protein: recombinant; tags: N-terminal GST; chain copies: 3; dsDNA, one strand shown
In short: as §1

SPIC = biological target: T8, SPIC (Homo sapiens, UniProt Q8N5J4 1-248); details: protein: recombinant; tags: N-terminal GST; dsDNA, one strand shown
T8 sequence: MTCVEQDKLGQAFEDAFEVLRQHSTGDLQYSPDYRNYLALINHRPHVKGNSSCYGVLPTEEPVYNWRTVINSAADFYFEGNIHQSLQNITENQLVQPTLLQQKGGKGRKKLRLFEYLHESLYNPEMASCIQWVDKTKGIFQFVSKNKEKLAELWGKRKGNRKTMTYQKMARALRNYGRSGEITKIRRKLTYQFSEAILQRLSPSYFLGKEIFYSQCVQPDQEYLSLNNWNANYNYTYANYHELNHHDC
In short: as §1

ELF4 = ELF4 (Homo sapiens, UniProt Q99607 1-663); details: protein: recombinant; tags: N-terminal GST; dsDNA, one strand shown
In short: as §1

ELK4 = biological target: T9, ELK4 (Homo sapiens, UniProt P28324-2 1-405); details: protein: recombinant; tags: N-terminal GST; dsDNA, one strand shown
T9 sequence: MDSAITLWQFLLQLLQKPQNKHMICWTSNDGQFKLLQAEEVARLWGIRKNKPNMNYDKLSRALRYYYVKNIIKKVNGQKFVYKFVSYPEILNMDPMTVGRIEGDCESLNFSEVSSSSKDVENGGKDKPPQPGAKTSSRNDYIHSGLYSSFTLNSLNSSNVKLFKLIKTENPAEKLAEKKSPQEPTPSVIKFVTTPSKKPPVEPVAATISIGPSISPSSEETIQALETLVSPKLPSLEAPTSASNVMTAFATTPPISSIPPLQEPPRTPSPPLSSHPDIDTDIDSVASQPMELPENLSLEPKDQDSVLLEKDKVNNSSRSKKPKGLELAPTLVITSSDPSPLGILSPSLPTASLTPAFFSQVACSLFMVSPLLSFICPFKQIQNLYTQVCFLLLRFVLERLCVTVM
In short: as §1

ETV2 = biological target: T10, ETV2 (Homo sapiens, UniProt O00321 1-342); details: protein: recombinant; tags: N-terminal GST; dsDNA, one strand shown
T10 sequence: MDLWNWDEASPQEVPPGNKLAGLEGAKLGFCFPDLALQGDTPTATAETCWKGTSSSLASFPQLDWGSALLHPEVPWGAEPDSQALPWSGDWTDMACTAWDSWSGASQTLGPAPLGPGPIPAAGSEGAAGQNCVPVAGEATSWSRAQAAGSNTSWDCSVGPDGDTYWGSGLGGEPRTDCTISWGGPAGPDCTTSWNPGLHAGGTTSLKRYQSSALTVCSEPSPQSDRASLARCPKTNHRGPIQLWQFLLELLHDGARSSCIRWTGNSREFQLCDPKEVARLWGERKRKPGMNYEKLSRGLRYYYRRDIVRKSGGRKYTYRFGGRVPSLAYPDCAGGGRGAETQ
In short: as §1

ELF3 = biological target: T11, ELF3 (Homo sapiens, UniProt P78545 1-371); details: protein: recombinant; tags: N-terminal GST; dsDNA, one strand shown
T11 sequence: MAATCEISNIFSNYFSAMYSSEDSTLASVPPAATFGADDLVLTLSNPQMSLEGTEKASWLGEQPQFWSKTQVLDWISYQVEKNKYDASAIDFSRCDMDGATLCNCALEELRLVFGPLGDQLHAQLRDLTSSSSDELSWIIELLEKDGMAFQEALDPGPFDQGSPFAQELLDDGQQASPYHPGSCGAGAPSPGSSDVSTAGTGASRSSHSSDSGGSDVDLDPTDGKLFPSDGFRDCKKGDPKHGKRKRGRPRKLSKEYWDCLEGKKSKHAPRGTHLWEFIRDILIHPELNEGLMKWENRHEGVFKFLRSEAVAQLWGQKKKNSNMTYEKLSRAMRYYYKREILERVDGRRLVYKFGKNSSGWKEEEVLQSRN
In short: as §1

CRX = CRX (Homo sapiens, UniProt O43186 1-299); details: protein: recombinant; tags: N-terminal GST; dsDNA, one strand shown
In short: as §1

ETV1 = ETV1 (Homo sapiens, UniProt P50549 1-477); details: protein: recombinant; tags: N-terminal GST; dsDNA, one strand shown
In short: as §1

Chain of ELF1 (P32519 whole entry): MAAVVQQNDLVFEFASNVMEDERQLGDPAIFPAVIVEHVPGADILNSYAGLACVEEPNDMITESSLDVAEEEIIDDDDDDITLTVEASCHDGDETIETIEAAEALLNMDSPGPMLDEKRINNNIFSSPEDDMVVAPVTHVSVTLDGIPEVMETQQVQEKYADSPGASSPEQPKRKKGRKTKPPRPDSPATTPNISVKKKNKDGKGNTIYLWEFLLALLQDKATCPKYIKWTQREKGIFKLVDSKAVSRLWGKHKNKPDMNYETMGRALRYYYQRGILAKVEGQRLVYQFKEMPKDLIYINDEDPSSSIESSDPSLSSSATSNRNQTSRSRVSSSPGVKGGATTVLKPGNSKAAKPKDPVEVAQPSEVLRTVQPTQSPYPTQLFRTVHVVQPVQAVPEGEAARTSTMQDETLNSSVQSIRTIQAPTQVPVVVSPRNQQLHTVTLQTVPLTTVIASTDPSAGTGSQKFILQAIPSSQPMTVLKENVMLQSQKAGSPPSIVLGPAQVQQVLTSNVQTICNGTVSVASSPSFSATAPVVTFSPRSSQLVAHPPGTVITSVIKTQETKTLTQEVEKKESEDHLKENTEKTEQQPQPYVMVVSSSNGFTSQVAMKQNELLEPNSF
Chain of SPIB (Q01892 whole entry): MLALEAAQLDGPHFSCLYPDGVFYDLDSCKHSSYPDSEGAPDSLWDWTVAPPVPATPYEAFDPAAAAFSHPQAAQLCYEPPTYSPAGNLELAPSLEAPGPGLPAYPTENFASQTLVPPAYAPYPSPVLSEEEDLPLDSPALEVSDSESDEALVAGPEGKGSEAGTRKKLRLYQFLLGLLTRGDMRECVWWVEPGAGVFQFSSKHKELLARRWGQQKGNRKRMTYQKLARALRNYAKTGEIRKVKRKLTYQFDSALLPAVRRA
Chain of ELF4 (Q99607 whole entry): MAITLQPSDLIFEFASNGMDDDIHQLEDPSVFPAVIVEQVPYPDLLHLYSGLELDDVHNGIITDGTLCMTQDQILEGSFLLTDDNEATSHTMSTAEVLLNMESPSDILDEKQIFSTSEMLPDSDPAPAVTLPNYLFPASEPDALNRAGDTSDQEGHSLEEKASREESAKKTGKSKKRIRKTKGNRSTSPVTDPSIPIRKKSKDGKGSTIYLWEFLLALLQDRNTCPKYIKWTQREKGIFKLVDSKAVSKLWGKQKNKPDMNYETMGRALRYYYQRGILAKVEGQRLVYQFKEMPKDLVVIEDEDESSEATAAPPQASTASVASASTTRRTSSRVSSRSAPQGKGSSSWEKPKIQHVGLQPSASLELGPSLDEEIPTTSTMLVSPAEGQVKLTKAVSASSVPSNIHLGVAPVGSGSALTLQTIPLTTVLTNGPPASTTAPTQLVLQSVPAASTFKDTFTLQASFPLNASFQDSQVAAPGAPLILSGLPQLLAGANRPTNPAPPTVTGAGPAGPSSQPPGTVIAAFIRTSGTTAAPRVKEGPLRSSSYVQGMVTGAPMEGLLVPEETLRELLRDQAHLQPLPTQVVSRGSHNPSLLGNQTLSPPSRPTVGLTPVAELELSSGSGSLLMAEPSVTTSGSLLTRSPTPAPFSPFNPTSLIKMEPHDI
Chain of ETV5 (P41161 whole entry): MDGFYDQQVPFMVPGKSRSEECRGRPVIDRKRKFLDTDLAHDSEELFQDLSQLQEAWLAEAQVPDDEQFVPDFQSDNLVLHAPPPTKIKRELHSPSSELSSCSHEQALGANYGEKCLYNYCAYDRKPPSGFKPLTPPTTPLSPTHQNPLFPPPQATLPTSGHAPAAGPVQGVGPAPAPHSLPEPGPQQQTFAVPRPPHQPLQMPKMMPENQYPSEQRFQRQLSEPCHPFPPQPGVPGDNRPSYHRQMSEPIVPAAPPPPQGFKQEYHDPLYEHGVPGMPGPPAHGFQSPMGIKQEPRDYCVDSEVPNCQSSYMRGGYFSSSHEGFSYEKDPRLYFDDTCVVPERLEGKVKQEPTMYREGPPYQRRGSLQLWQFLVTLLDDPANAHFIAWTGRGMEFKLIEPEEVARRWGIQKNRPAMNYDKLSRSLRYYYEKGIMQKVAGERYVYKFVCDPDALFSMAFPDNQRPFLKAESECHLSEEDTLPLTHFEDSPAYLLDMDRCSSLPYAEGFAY
Chain of HSF1 (Q00613 whole entry): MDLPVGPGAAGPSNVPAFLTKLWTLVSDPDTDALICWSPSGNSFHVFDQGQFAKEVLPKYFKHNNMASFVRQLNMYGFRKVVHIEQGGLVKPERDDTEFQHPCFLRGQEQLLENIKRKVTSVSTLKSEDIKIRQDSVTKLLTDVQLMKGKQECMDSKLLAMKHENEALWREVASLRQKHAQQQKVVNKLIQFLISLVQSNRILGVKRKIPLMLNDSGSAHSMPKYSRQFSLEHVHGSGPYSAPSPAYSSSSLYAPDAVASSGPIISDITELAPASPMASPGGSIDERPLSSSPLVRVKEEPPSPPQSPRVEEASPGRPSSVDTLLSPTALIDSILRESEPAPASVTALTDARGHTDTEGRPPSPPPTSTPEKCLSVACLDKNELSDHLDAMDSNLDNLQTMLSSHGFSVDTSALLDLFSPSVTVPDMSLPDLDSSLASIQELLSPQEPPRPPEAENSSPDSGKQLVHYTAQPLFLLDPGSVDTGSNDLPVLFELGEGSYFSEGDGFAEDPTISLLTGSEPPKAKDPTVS
Chain of CRX (O43186 whole entry): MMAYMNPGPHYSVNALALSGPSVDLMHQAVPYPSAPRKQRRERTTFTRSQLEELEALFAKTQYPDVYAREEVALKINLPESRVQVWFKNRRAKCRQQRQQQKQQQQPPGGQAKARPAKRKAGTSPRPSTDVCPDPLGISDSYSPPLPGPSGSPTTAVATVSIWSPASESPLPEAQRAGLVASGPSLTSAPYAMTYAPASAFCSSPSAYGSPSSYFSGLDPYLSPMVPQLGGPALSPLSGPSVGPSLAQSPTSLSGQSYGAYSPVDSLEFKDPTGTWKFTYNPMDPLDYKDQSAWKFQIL
Chain of ETV1 (P50549 whole entry): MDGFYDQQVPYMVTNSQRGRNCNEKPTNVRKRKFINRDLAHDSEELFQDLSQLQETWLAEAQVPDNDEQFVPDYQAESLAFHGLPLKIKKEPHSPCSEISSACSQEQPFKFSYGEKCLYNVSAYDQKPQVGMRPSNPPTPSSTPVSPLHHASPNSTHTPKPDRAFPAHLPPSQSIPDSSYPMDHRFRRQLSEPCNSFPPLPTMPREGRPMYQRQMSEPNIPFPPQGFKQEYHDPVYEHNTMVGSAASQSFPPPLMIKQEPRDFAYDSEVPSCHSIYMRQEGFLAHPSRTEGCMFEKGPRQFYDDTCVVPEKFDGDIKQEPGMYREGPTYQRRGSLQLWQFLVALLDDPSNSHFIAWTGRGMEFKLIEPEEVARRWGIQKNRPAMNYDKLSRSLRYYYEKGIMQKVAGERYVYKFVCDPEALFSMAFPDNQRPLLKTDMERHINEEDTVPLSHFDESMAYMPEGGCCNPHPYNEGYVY

CTTGCG
binding signal (FLI1): 1.44 fold enrichment (6-mer frequency, TF over GST control)
binding signal (ELK1): 1.42 fold enrichment (6-mer frequency, TF over GST control)
binding signal (GABPA): 1.32 fold enrichment (6-mer frequency, TF over GST control)
binding signal (ERG): 1.35 fold enrichment (6-mer frequency, TF over GST control)
binding signal (ELF1): 1.39 fold enrichment (6-mer frequency, TF over GST control)
binding signal (EHF): 1.41 fold enrichment (6-mer frequency, TF over GST control)
binding signal (SPI1): 1.34 fold enrichment (6-mer frequency, TF over GST control)
binding signal (SPIB): 1.4 fold enrichment (6-mer frequency, TF over GST control)
binding signal (ELK3): 1.44 fold enrichment (6-mer frequency, TF over GST control)
binding signal (FEV): 1.32 fold enrichment (6-mer frequency, TF over GST control)
binding signal (ETV5): 1.36 fold enrichment (6-mer frequency, TF over GST control)
binding signal (HSF1): 1.26 fold enrichment (6-mer frequency, TF over GST control)
binding signal (SPIC): 1.3 fold enrichment (6-mer frequency, TF over GST control)
binding signal (ELF4): 1.27 fold enrichment (6-mer frequency, TF over GST control)
binding signal (ELK4): 1.51 fold enrichment (6-mer frequency, TF over GST control)
binding signal (ETV2): 1.29 fold enrichment (6-mer frequency, TF over GST control)
binding signal (ELF3): 1.46 fold enrichment (6-mer frequency, TF over GST control)
binding signal (CRX): 1.13 fold enrichment (6-mer frequency, TF over GST control)
binding signal (ETV1): 1.41 fold enrichment (6-mer frequency, TF over GST control)

Source: article PMC7862700, “An all-to-all approach to the identification of sequence-specific readers for epigenetic DNA modifications on cytosine”
